Data taken from paper PMC12136788.
Over roughly 5,800 sequences, “enrichment r” has its median near 0.68; the highest 2% begin near 11. The list is a sample of the results.

T1: UNK ZnF1-6 (called full-length) (human, UniProt Q9C0B0 30-357)
T1 sequence: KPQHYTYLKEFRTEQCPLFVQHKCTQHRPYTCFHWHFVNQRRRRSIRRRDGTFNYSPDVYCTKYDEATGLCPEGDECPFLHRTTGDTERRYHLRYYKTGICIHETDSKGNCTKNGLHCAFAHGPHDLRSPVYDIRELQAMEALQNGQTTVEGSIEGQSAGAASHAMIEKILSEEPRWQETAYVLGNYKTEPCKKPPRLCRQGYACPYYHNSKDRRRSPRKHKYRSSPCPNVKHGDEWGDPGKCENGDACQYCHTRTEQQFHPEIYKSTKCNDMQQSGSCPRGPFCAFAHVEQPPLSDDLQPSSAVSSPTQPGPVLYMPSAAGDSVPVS

B1: chr12:64128047:64128160:+|CDS|ENSG00000196935|unk|FALSE|unique (ssRNA)
RNA: GGGAGUUCUACAGUCCGACGAUCGGCAGCCUGACCAACAUCAGCCGGCACGACUCCCUCAAGAAGAUCGACAGCCCUCCCAUUAGAAGGUCCACGUCAUCAGGGCAAUACACGGGCUUCAAUGACCACAAGCCACUGGACCCACAACAGAGGAUUGAGCAUCA
B2: chr11:30010719:30012678:-|CDS|ENSG00000182255|control|control|control (ssRNA)
RNA: GGGAGUUCUACAGUCCGACGAUCUUUGCUCAAGAAAUUUCGGAGCUCUACUUCUUCUUCCCUGGGGGACAAGUCAGAGUAUCUAGAGAUGGAAGAAGGAGUUAAGGAAUCUCUGUGUGCAAAGGAGGAGAAGUGUCAGGGAAACAACAGAGGAUUGAGCAUCA
B3: chr11:101473508:101473773:-|CDS|ENSG00000137672|control|control|control (ssRNA)
RNA: GGGAGUUCUACAGUCCGACGAUCUCCUCAAAUAAUAUCUGAAGGUCUUUAUGCAAUUGCUGUAGUUUUAAGUUUCUCUAGGAUAGCUUAUAUUUUACCAGCAAAUGAAAGCUUUGGACCUCUGCAGAUAUCACUUGGAAGAACCAACAGAGGAUUGAGCAUCA
B4: ENSG00000092201:stop:overlap|stop_codon|ENSG00000092201|stop_codon|NA|stop_codon (ssRNA)
RNA: GGGAGUUCUACAGUCCGACGAUCUUCCCCGCGUGCCAGCCUUGGUCAUGCAUAGCAGCACCUCUCGCAGUCUCUUCCCGCCCUAGAAGAGGCAACAUCCUUCCCUCCUACUCCGUGGUCACGUCUUGCUGCCCUCCCCUGCCGCAACAGAGGAUUGAGCAUCA
B5: chr8:143915815:143915916:-|3pUTR|ENSG00000178209|msi1|FALSE|unique (ssRNA)
RNA: GGGAGUUCUACAGUCCGACGAUCGCCAGGUGCCUUGGAGGGUCCCAAGCUGGGCCCCAGCCCACCCUCCUGUCUUCCCAGGGUAGCCCGCCUGCCAGUCCUAGCUGCACAGGGCAGCUGGGCCCAACCCUGUCUGUAGAGGGCCAACAGAGGAUUGAGCAUCA
B6: chr1:17067933:17068034:-|3pUTR|ENSG00000117115|msi1|total|mutant (ssRNA)
RNA: GGGAGUUCUACAGUCCGACGAUCACAUAAGGACCCUGGCCUACCCUCCAGCCCAACAGCCAGUUCUGGGUCAGCUGCCAACUCCGGGGUGGUUUGAUUAUCCCAUUGAAAUUCACCAGUGCCUUUGCCAAAGACCCUCUCAUUCAACAGAGGAUUGAGCAUCA
B7: chr22:31279490:31279591:+|3pUTR|ENSG00000182541|msi1|FALSE|unique (ssRNA)
RNA: GGGAGUUCUACAGUCCGACGAUCAGCAGCUUGGGCUGGGAAGAGGUGGUGGCAGAGUCUCAAAGCUGAGAUGCUGAGAGAGAUAGCUCCCUGAGCUGGGCCAUCUGACUUCUACCUCCCAUGUUUGCUCUCCCAACUCAUUAGCAACAGAGGAUUGAGCAUCA
B8: chr1:193029531:193029688:-|CDS|ENSG00000116750|unk|total|mutant (ssRNA)
RNA: GGGAGUUCUACAGUCCGACGAUCUUGAUAUCUUCACUUUUAUAUUUUACCGGUAAUUAAUAAUGCUUGUGCUACUCAAGCCACCGUGAGUGUGUUACUGAACUGUACCCACCAGGAUGUCCAUUCCGGCGAGACAUUAUCAGACAACAGAGGAUUGAGCAUCA
B9: ENSG00000099250:stop:overlap|stop_codon|ENSG00000099250|stop_codon|NA|stop_codon (ssRNA)
RNA: GGGAGUUCUACAGUCCGACGAUCCAAUUCACGGAGAAAUGUGGUCAUCUGGAAAAGGAGUCUGCUCCCUGGAUGCGAAUCUGUAGCCUGGAUUCUGGAAGGCGAUGCUGAUUUAGGAGGUGGAGUGAAUGGAGAAUUGAAAAGCAACAGAGGAUUGAGCAUCA
B10: chr12:10081268:10081413:-|three_prime_utr|ENSG00000150048|control|control|control (ssRNA)
RNA: GGGAGUUCUACAGUCCGACGAUCUCAGUACUACCAGCUCUCCAAUACUGGUCAAGACACCAUUUCUCAAAUGGAAGAAAGAUUAGGAAAUACGUCCCAAGAGUUGCAAUCUCUUCAAGUCCAGAAUAUAAAGCUUGCAGGAAGCAACAGAGGAUUGAGCAUCA
B11: chr15:63774837:63774950:-|CDS|ENSG00000103657|unk|total|mutant (ssRNA)
RNA: GGGAGUUCUACAGUCCGACGAUCGUAACAACAUUUCUUAAAGGAGUCACUAUUCCUAAUUCUGGGGCAGACACUUCCGGUCGCCGAUCCGCUUCUGAGUUGCUGCUUGGUUUGGCAGCUCAACGAGGCUCAUUGCGAUAUCUUCAACAGAGGAUUGAGCAUCA
B12: ENSG00000086827:stop:overlap|stop_codon|ENSG00000086827|stop_codon|NA|stop_codon (ssRNA)
RNA: GGGAGUUCUACAGUCCGACGAUCUAAUUCGUGCCUUGUUUCAGAACACAGAAAGAAGAGCAGCUGCCCUUGCUAAAAUUAAAUAGCUCCAUCUUCUUAAGAAAGCUAUGUCUUGAAUAUGUGGAUUCUUCCCUUGGCAUAAUUCAACAGAGGAUUGAGCAUCA
B13: chr10:27397735:27399240:-|CDS|ENSG00000182077|control|control|control (ssRNA)
RNA: GGGAGUUCUACAGUCCGACGAUCUCUUCUAGGCUACCCAGUGUUACAAAGUGCAAUUUCAACAAUAAUAGGGGUGUGUGUUUUAGCUGCAGCGAAAGCAUACAUCUUCAGAACAUUUUUUAAGAUUAUGUUUCUUGUUAUGAUCAACAGAGGAUUGAGCAUCA
B14: ENSG00000124766:be:win_3751|3pUTR|ENSG00000124766|bound_else_gene|NA|bound_elsewhere_windowed (ssRNA)
RNA: GGGAGUUCUACAGUCCGACGAUCUUGUACAUUUAAGUCUGUAUUAUAAUAAGCAAAAAGAUUGUGUGUAUGUAUGUUUAAUAUAACAUGACAGGCACUAGGACGUCUGCCUUUUUAAGGCAGUUCCGUUAAGGGUUUUUGUUUCAACAGAGGAUUGAGCAUCA
B15: chr13:45957189:45957298:-|CDS|ENSG00000123200|unk|total|mutant (ssRNA)
RNA: GGGAGUUCUACAGUCCGACGAUCUGUUUUUGUUUUCUUCAAACCGGGCACCAUAAAACAAGCUUACACGAGUGCUCCAAUGGCCGACAAUGAAUUACUUCGAUUGAGUCUUCGGUUAUUUAAGCGGAAGACUACUUGCCAUGCCAACAGAGGAUUGAGCAUCA
B16: chrX:130230552:130230660:-|CDS|ENSG00000056277|unk|total|mutant (ssRNA)
RNA: GGGAGUUCUACAGUCCGACGAUCAUCAGAACGUCCAUGUGAUGAAGACAAGACUGAUUCAGAGACAGGAAAGUUGAUCAUGUCCGUCAAUGAGUUUUAUUAUGGAAGGCAUGAAGGAGUCACUGAGAAAGAGCCAAAGACUUACAACAGAGGAUUGAGCAUCA
B17: ENSG00000107863:be:win_2551|CDS|ENSG00000107863|bound_else_gene|NA|bound_elsewhere_windowed (ssRNA)
RNA: GGGAGUUCUACAGUCCGACGAUCUUAAUUCGCCGUCAGCUCUCACAUGACCACGAAUCUGUUGGCCCUCCUAGCCUGGAUGCUCAGCCCAACUCAAAGACAGAAAGAUCAAAAUCAUAUGAUGAGGGUCUGGAUGAUUACAGACAACAGAGGAUUGAGCAUCA
B18: chr20:57651677:57651767:-|3pUTR|ENSG00000124225|msi1_unk|FALSE|overlapping (ssRNA)
RNA: GGGAGUUCUACAGUCCGACGAUCGUUGAGCUGUGUCUUGAAGGCAAAAGAAAAAAAAUUUCUACAGUAGUCUUUCUUGUUUCUAGUUGAGCUGCGUGCGUGAAUGCUUAUUUUCUUUUGUUUAUGAUAAUUUCACUUAACUUUCAACAGAGGAUUGAGCAUCA
B19: ENSG00000124766:be:win_3701|3pUTR|ENSG00000124766|bound_else_gene|NA|bound_elsewhere_windowed (ssRNA)
RNA: GGGAGUUCUACAGUCCGACGAUCUCAGGUUUAUAGCUGUUGUGUUUAAAAAUUGAAAAAAGUGGAAAACAUCUUUGUACAUUUAAGUCUGUAUUAUAAUAAGCAAAAAGAUUGUGUGUAUGUAUGUUUAAUAUAACAUGACAGCAACAGAGGAUUGAGCAUCA
B20: chr4:1716041:1716142:-|3pUTR|ENSG00000168936|msi1|total|mutant (ssRNA)
RNA: GGGAGUUCUACAGUCCGACGAUCAGGCUUCCCCGAGCGCUCAGCAGGUGAAGGCAGCAGGGGCCAUGGCCGGGAGCCAGGCCCCGCUUUGAACUGAGUUUCAAGGGCUGCCAAAGAGGGGCAGUGGGUUGGGGUUGUUUUUACCAACAGAGGAUUGAGCAUCA
B21: chr6:158785413:158785514:-|CDS|ENSG00000092820|msi1|FALSE|unique (ssRNA)
RNA: GGGAGUUCUACAGUCCGACGAUCGAGCUCAUCCAGGACAUCACCCAGAAACUUUUCUUCCUCCAAGUGAAGGAAGGAAUCCUUAGCGAUGAGAUCUACUGCCCCCCUGAGACUGCCGUGCUCUUGGGGUCCUACGCUGUGCAGCAACAGAGGAUUGAGCAUCA
B22: chr10:113876644:113876745:+|CDS|ENSG00000196865|msi1|total|mutant (ssRNA)
RNA: GGGAGUUCUACAGUCCGACGAUCGGUUAAUGAUGCAGAUGCCAGCCUUUGGCAAGAACCCGAAGUUUCCUGCUGGCCAACUCCCGUCAUACUUGGACCUCGUGGAAACAUGUUGUUUUCUUUGAUUGGAGAGGGACACAAAGACAACAGAGGAUUGAGCAUCA

biological target: T1, UNK ZnF1-6 (called full-length); experiment: nsRBNS (natural sequence RNA bind-n-seq); RBNS binding buffer (assumed for nsRBNS): 25 mM Tris pH 7.5, 150 mM KCl, 3 mM MgCl2, 0.01% Triton X-100, 500 ug/ml BSA, 20 U/ml SUPERase-In, 4 C; UNK is unkempt and MSI1 is Musashi-1; names of the RNAs are library labels; protein concentration not given here; high values mean tight binding

**Q.** B1 was tested. Which binding signal did it give?
**A.** 1.28 enrichment R

**Q.** How did the binding signal turn out when B2 was run?
**A.** 0.697 enrichment R

**Q.** How did the binding signal turn out when B3 was run?
**A.** 0.473 enrichment R

**Q.** With B4 as the binder, how does the binding signal read?
**A.** 0.859 enrichment R

**Q.** How did the binding signal turn out when B5 was run?
**A.** 1.03 enrichment R

**Q.** For B6, which binding signal is on record?
**A.** 0.749 enrichment R

**Q.** With B7 as the binder, how does the binding signal read?
**A.** 0.852 enrichment R

**Q.** With B8 as the binder, how does the binding signal read?
**A.** 0.805 enrichment R

**Q.** How did the binding signal turn out when B9 was run?
**A.** 0.76 enrichment R

**Q.** Which binding signal does the source give for B10 here?
**A.** 0.413 enrichment R

**Q.** B11 was tested. Which binding signal did it give?
**A.** 0.574 enrichment R

**Q.** B12 was tested. Which binding signal did it give?
**A.** 1.49 enrichment R

**Q.** B13 was tested. Which binding signal did it give?
**A.** 0.38 enrichment R

**Q.** B14 was tested. Which binding signal did it give?
**A.** 0.359 enrichment R

**Q.** For B15, which binding signal is on record?
**A.** 0.325 enrichment R

**Q.** With B16 as the binder, how does the binding signal read?
**A.** 0.608 enrichment R

**Q.** With B17 as the binder, how does the binding signal read?
**A.** 0.436 enrichment R

**Q.** For B18, which binding signal is on record?
**A.** 1.22 enrichment R

**Q.** How did the binding signal turn out when B19 was run?
**A.** 0.65 enrichment R

**Q.** B20 was tested. Which binding signal did it give?
**A.** 0.696 enrichment R

**Q.** Which binding signal does the source give for B21 here?
**A.** 0.521 enrichment R

**Q.** For B22, which binding signal is on record?
**A.** 0.577 enrichment R
